High-throughput results (PubChem)
FBW7 act – FBW7 E3 ligase activators, primary screen, biochemical, AlphaScreen, human. AlphaScreen FBW7–phospho-cyclin E peptide binding, activator screen. AID 1259310, 2017. normalized activity (activation), % at 26.1 µM. F-box/WD repeat-containing protein 7 (Homo sapiens), Q969H0. actives 0.13% (n = 650,000); in the data active = normalized activity above about 1.9%;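 also: purified mutant Fbw7 with reduced substrate affinity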
MITF primary – MITF inhibitors, primary screen, biochemical, AlphaScreen, human | Microphthalmia-associated transcription factor (Homo sapiens), O75030 | AlphaScreen MITF homodimerization, bead proximity signal | inhibition, % at 2.6 µM | actives 0.91% (n = 650,000); in the data active = inhibition above about 50%;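 also: 0% = vehicle wells with protein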
GPR151 activ – activators of human GPR151, primary screen, cell-based, PathHunter beta-arrestin, luminescence. G-protein coupled receptor 151 (Homo sapiens), Q8TDV0. PathHunter beta-arrestin GPR151 cells. activation, % at 11.2 µM. actives 1% (n = 650,000). AID 1508602, 2020; in the data active = activation above about 4.9%;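 also: 0% = median of compound wells and 100% = cells with positive control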
TEAD-YAP block – TEAD-YAP interaction inhibition, primary screen, TEAD-YAP interaction inhibitor project, luminescence, HEK-TIYL cells | TEAD-Gal4/YAP UAS-luciferase luminescence | inhibition, % at 9.12 µM | actives 1.4% (n = 640,000); in the data active = inhibition above about 32%;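 also: 0% = median of test compound wells and 100% = reference inhibitor wells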
An asterisk follows results filed as active; ! = a repeat was not active. The list is not random: actives were taken first. Their share in the collection is about 3.4%.

SMILES | FBW7 act | MITF primary | GPR151 activ | TEAD-YAP block
O=C(c1ccc(N2CCCCCC2)c([N+](=O)[O-])c1)N1CCOCC1 | 0 | 7 | -1 | -2
CCOC(=O)C1=C(C)NC(C)=C(C(=O)OCC)C1c1ccccc1F | 2.1* | 17 | -1 | 5
CCN(CC)C(=O)c1oc2ccc(S(=O)(=O)N3CC(C)CC(C)C3)cc2c1C (stereo not given) | 0 | 7 | 0 | 40*
COc1cc(/C=C2/C=C(c3ccc(C)cc3)OC2=O)ccc1O | 0 | 8 | -1 | 65*
CCCc1oc2ccc(NS(=O)(=O)c3ccc(Br)cc3)cc2c1C(=O)OCC | 0 | -12 | 0 | 42*
O=C(Nc1cccc(O)c1)c1ccccc1 | 0 | 3 | 1 | 48*
O=c1c(-c2ccc(O)cc2)coc2cc(O)cc(O)c12 | 0 | 15 | -2 | 44*!
Cc1cc(C)c2c(c1)-c1c(ssc1=S)C(C)(C)N2C(=O)C(C)C | 0 | 52* | -1 | 17
COc1ccccc1-n1c(CNC(=O)c2ccc(S(=O)(=O)N3CCOCC3)cc2)nnc1SCC(=O)N1CCc2ccccc21 | 0 | 8 | 0 | 2
COc1ccc(-c2nnc(SCC(=O)Nc3ccc(Cl)cc3C)o2)cc1 | 0 | -22 | 0 | 21
CCOC(=O)CC(=O)CSc1nc2sc(C(=O)OCC)c(C)c2c(=O)n1CCc1ccc(Cl)cc1 | 0 | 5 | 1 | 16
CCN(CC)c1c([N+](=O)[O-])ccc2nonc12 | 0 | 15 | 0 | -7
Cn1nccc1Nc1nc(NCCN2CCOCC2)c2ncn(-c3ccsc3)c2n1 | 0 | 0 | -2 | 50*
O=C1NC2=C(C(=O)N(CCCO)C2)C(c2ccc(F)c(F)c2)N1 (stereo not given) | 1 | -2 | 0 | 10
COc1ccccc1C(=O)N1CCN(C(=O)c2cccnc2)CC1 | 0 | 0 | 2 | 1
COc1ccc(-c2nc3ccc(C(=O)NC4CCCCCCC4)cc3nc2-c2ccc(OC)cc2)cc1 | 0 | -7 | 0 | 2
COc1ccc(C(=O)Nc2ncc(Cc3ccc(F)cc3)s2)cc1OC | 1 | 10 | 0 | 55*
COc1cc(/C=C(\C#N)c2nc3ccccc3[nH]2)c(Br)cc1O | 1 | 21 | -2 | 41*
Nc1nc(Nc2ccncn2)nc2c1ncn2-c1ccsc1 | 16* | 12 | 0 | 38*
CCCn1c(=O)c2ccccc2n2c(SCC(N)=O)nnc12 | 0 | 12 | 1 | 6
CC(=O)Nc1ccc(NC(C)=O)c2c1C(=O)c1c(NC(C)=O)ccc(NC(C)=O)c1C2=O | 0 | 82* | 2 | 1
CC(=O)N1c2ccccc2NC2=C(C(=O)CCC2)C1c1ccccc1 (stereo not given) | 0 | 2 | -1 | 37*
Cn1nc(CC(=O)Nc2cccc(O)c2)c2ccccc2c1=O | 0 | -7 | 1 | 5
CCOC(=O)C1(Cc2ccc(Cl)cc2)CCN(C(=O)Cc2nonc2C)CC1 | 0 | 1 | -1 | -6
CCN(CC)C(=O)Nc1ccc2nc(-c3ccco3)c(-c3ccco3)nc2c1 | -1 | 73* | 0 | -1
SMILES | FBW7 act | MITF primary | GPR151 activ | TEAD-YAP block
CN(C)CCNC(=O)c1cccn2c(=O)c3cc4ccccc4cc3nc12 | 0 | 2 | 0 | 71*
COc1ccc(-n2c(SCC(N)=O)nc3sc4c(c3c2=O)CC(C)(C)OC4)cc1 | 0 | -1 | 0 | -2
Nc1ccc(-c2cnc3c(Nc4ccccc4)nccn23)cc1 | 0 | 7 | -3 | 53*
Cn1c(=O)c2ncn(CC(=O)N/N=C/c3cc(Cl)ccc3O)c2n(C)c1=O | -1 | 42 | 2 | 8
COc1ccc(/C=C2\C=C(c3ccccc3)N(c3cc(C)ccc3C)C2=O)cc1 | 0 | -9 | 0 | 42*
COc1ccc2cc(-c3nc4ccccc4[nH]3)c(=Nc3cccc(C(F)(F)F)c3)oc2c1 | 0 | -9 | -3 | 72*
O=C(Nc1ccc(S(=O)(=O)N2CCCCC2c2cccnc2)cc1)c1ccc([N+](=O)[O-])cc1 (stereo not given) | 0 | 10 | 0 | 36*
Nc1cccc(-c2nc(N)c3ncn(-c4ccsc4)c3n2)c1 | 0 | 3 | 0 | 54*
N#CC1=C(N)Oc2ccc3ccccc3c2C1c1ccccc1F (stereo not given) | 0 | -10 | -1 | 52*
COc1ccccc1C1CN(CC(=O)N(C)C(C)c2nccs2)Cc2ccccc2O1 (stereo not given) | 0 | -7 | -1 | -2
CCOc1ccc(NCc2ccc(O)c3ncccc23)cc1 | -1 | 62* | 0 | 11
COc1ccc(C(=O)Nc2nc3c(s2)CCCC3)c(OC)c1 | 0 | 4 | -10 | 95*
Cc1cc(C)n(CCCN2CCC(C(=O)Nc3cccc(-c4ccco4)c3)CC2)n1 | 0 | 0 | 1 | -6
O=C(NCc1ccccc1)C(=S)N1CCCCC1 | 0 | -2 | 2 | 4
CC(C)C(=O)NCc1ccc2[nH]c3c(c2c1)CCCC3 | 0 | 16 | -2 | 4
CCOC(=O)C1(CCCc2ccccc2)CCN(C(=O)CSc2ncccn2)CC1 | 0 | -5 | -1 | -8
COc1cc(Nc2nc(Cl)nc3c2ncn3-c2ccsc2)cc(OC)c1OC | 0 | 10 | 1 | 35*
COc1ccc(NC(=O)c2ccccn2)cc1 | 0 | -7 | -6 | 51*
CCOc1ccc(NC(=O)CN2C(=O)C(C)SC(C)C2=O)cc1 (stereo not given) | 0 | 4 | 3 | 1
COc1ccc(Nc2nc(C)cc(NCc3cccc(C(F)(F)F)c3)n2)cn1 | 1.9* | 6 | 1 | 29
O=c1cc(CN2CCN(c3ccccc3O)CC2)c2cc(O)c(O)cc2o1 | 0 | 90* | 0 | -5
CC(C)[C@H](Cn1nnc2ccccc21)NC(=O)CN1CCCC1=O | 0 | -12 | 0 | -2
COc1cccc(CNCC2CCCO2)c1OC (stereo not given) | 0 | 4 | 1 | 0
CN(C)CC(C)(C)CN1C(=O)CCC1CCNCc1cccnc1 (stereo not given) | 0 | 9 | 0 | -2
CCOc1ccc(NC(=S)c2ccccn2)cc1 | -1 | 24 | -8 | 75*
CSCCNC(=O)CC1C(=O)NCCN1CC(c1ccccc1)c1ccccc1 (stereo not given) | 0 | 2 | 0 | 0
Cc1cc(C)c2oc(-c3ccc(C)c(NC(=O)c4ccc(I)cc4)c3)nc2c1 | 0 | 12 | -1 | 2
CCOC(=O)CC(=O)CSc1nc2cc(C(=O)OC)ccc2c(=O)n1CCC1=CCCCC1 | 0 | 15 | 0 | 1
N#CC1=C(N)N(c2ccccc2)S(=O)(=O)c2cc([N+](=O)[O-])ccc21 | 0 | 14 | -1 | 56*
CCOc1ccc(C(=O)O/N=C(\N)c2ccccn2)cc1 | 0 | 3 | -7 | 91*
